# Experimental data from the OligoGym collection.
# Biological target: CD1E
# Test: pooled miR-30 sensor sort-seq; sequence = guide strand
# Conditions: shRNA
# Also: reference of the scale not given here.
row,Sequence,sensor-assay potency score (higher = more potent)
1,TGTCTCGTCAGCATTAGGCAGG,-0.59
2,TTCCTTAATATCTAGGTAGCGA,-0.491
3,ATAACTGGAACAGTGACTGTAA,0.29
4,TTTTTCAGCTCCTGCTTGCTGA,-0.242
5,TAATATCTGGATCTCGAAGGGG,-0.509
6,TAGGATTGTAGAGCCTGGGGAG,-0.471
7,AATATCTGGATCTCGAAGGGGT,0.0216
8,TCTACAGCCAGCTAATATCTGG,-0.694
9,TAGACTGCTGTGTTTCACCCGA,-0.381
10,ATATCCACCATGTCTCGTCAGC,-0.905
11,TATCTGGATAAAACTATGGAAG,-1.28
12,TTAACCGTGAGTCAACTACAAC,-1.49
13,AACTACAACCAATATGACCAGG,-0.902
14,TAAGTTTTTCAGCTCCTGCTTG,-0.417
15,TATTTAAGAAGATTTGTGGGGC,0.193
16,TTCCACTTCTTCAATACTCTGT,0.573
17,TGTTCTTATTTGAACTCTGTTT,-0.835
18,TATTTCCTTAATATCTAGGTAG,-0.111
19,TAGGTAGCGATTGAGCACTTTA,-0.754
20,TATAACTGGAACAGTGACTGTA,0.739
21,TTTTGATCCACGATACTTGTGC,0.208

# Biological target: CD27
# Test: as above
# Conditions: shRNA
row,Sequence,sensor-assay potency score (higher = more potent)
1,TCACACTGAGCAGCCTTTCTAT,-1.13
2,TCACACTCGGTGCACTCCTTGT,-1.13
3,TAGCATGTGGGTCTTTCGCAGC,-0.998
4,AAGGATGCGAATAAAATCGGAG,-0.423
5,AAAACAAGGAACATTCCAGAGA,-0.821
6,ATCTATATTTCCTTCGTTGATG,-1.32
7,TTGGAAGAGGATCACACTCGGT,-0.746
8,TGGAAGAGGATCACACTCGGTG,-0.658
9,TGAAAACAAGGAACATTCCAGA,-0.449
10,TTGATCTATATTTCCTTCGTTG,-0.282
11,TGTAACGACAAGGCTCTGCAGG,-0.28
12,TATATTTCCTTCGTTGATGGAG,-0.211
13,TCTATGCTGGTCACAGTCCTTC,-0.827
14,TCTGGCAGCACAGCTTTCCCTG,-1.15
15,TGCAAGGATCACACTGAGCAGC,-1.06
16,TTTCCTTCGTTGATGGAGGAAC,-0.814
17,TTGTTTGATCTATATTTCCTTC,-0.475
18,TAAAATCGGAGCTGCACAGGGA,0.114
